Source: PubChem BioAssay (The Scripps Research Institute Molecular Screening Center)
This is one part of a sample in which hits are shown more often than they occur.
TTR transcr act: TTR transcription activation, primary screen | 92,000 compounds, 1.3% hits | SH-SY5Y TTR promoter Gaussia luciferase, luminescence; 100% = recombinant luciferase protein wells | AID 1117267 | activation, % at 16.7 µM;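 active = activation above the mean of all tested compounds plus 3 SD, cut at about 9.5% in these data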;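 also: cells exposed to compounds for one day before reading; 0% = median of all test compound wells on the plate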
TTR inh HuH7: counter-screen for TTR activators: TTR transcription inhibitors in HuH7 cells | shares compounds with TTR transcr act | 1,100 compounds, 4% hits | inhibition, % at 16.7 µM | HuH7 TTR promoter-Gaussia luciferase reporter, luminescence;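 active = average inhibition above the solvent-only control wells' mean plus 3 SD, cut at about 15% in these data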;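 also: 0% = cells with DMSO only and 100% = cells with inhibitor control FD; inhibitors lower well luminescence so higher value means more inhibition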
TTR act confirm: human TTR transcription activation, confirmation; shares compounds with TTR transcr act; SHSY5Y TTR promoter Gaussia luciferase, luminescence; 100% = purified Lucia enzyme wells, no cells; activation, % at 16.7 µM; 1,100 tested, under 10 active; AID 1117280;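 active = mean activation above a set limit taken from the earlier primary screen, cut at about 11% in these data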;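 also: 0% = DMSO-treated cells and 100% = recombinant Lucia luciferase without cells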
An asterisk follows results filed as active.

SMILES | TTR transcr act | others
O=C(Nc1nnc(-c2ccccc2)o1)c1nc2ccccc2s1 | 15* | TTR inh HuH7=-12;TTR act confirm=2
C=CCN1[C@H](CC(C)C)COc2cccc(F)c2S1(=O)=O | 0
Cc1cccc2cc(CNC3CCCC3)c(Cl)nc12 | -3
CCOC(=O)Cc1csc(SCC(=O)N2CCN(c3ccc(OC)cc3)CC2)n1 | 0
CC(C)CN1C(=O)C[C@]2(C(=O)N(C)c3ccc(NS(=O)(=O)c4ccc(F)cc4)cc32)C1c1ccccc1 (some centres undefined) | 1
Cc1cc(-c2ccccc2)nc(Oc2ccc(C(C)(C)C)cc2)c1S(C)(=O)=O | -2
Cc1ccc(NC(=O)C2CCCO2)cc1[N+](=O)[O-] (centres undefined) | -1
COc1ccc(S(=O)(=O)N2CCCOC2CNC(=O)C(=O)NCc2ccccn2)cc1 (centres undefined) | 24* | TTR inh HuH7=-10;TTR act confirm=-1
Cc1nc(N2CCN(C(=O)C3CCCCC3)CC2)c2c3c(sc2n1)CCCC3 | -2
O=C(Nc1cc(Cl)ccc1N1CCOCC1)c1cccnc1Cl | 1
CC(=O)c1noc(C)c1C(=O)Nc1nccs1 | -4
COc1cccc(NC(=O)CSc2c3c(nc4ccccc24)CCCC3)c1 | 9.9* | TTR inh HuH7=-8;TTR act confirm=-2
CN(CC(=O)Nc1ccc(OC(F)(F)F)cc1)C(=O)c1ccccc1SCC(=O)N1CCCC1 | 0
O=C(NC1CCCC1)C(c1ccccc1)n1c(-c2cccc3ccccc23)nc2ccccc21 (centres undefined) | 0
O=c1c2cc3cc4c(cc3nc2ncn1Cc1cccnc1)OCO4 | 18* | TTR inh HuH7=-10;TTR act confirm=2
O=C(NCCc1c[nH]c2ccccc12)OCc1cn(Cc2cc(F)ccc2F)nn1 | -1
CCC(C)C(=O)Nc1ccc(OC)cc1OC (centres undefined) | 1
C[C@@H]1CCCCO[C@@H](CN(C)S(=O)(=O)c2ccc(F)cc2)[C@@H](C)CN([C@H](C)CO)C(=O)c2cc(N(C)C)ccc2O1 | -1
CCn1cnc2cc(NCc3cccc(OC)c3O)ccc21 | 1
CC(C)c1cccc(O)c(=O)c1 | 10* | TTR inh HuH7=-7;TTR act confirm=-1
O=S(=O)(c1ccc(Cl)cc1)N1CN(CC2CCCO2)c2nc3ccccc3nc21 (centres undefined) | 3
CCCC[C@H](C(=O)N(CC)c1ccccc1)[C@@H](O)c1ccc(C(C)=O)cc1 | 1
CC1CN(C(=O)c2cc(S(=O)(=O)N3CCCCC3)ccc2Cl)CC(C)O1 (centres undefined) | -1
COc1cc(NS(=O)(=O)c2ccc(NC(=O)COc3ccc(C)cc3)cc2)nc(OC)n1 | 0
O=C(COC(=O)C1=COCCO1)Nc1cccc(S(=O)(=O)N2CCOCC2)c1 | 14* | TTR inh HuH7=-7;TTR act confirm=0
SMILES | TTR transcr act | others
C=CCN(C(=O)[C@@H](CCCC)[C@@H](O)c1ccc2ccccc2c1)c1ccccc1 | -1
COC(=O)CNC(=O)[C@H](Cc1ccccc1)NC1(C(=O)NCCc2c[nH]c3ccccc23)CCCCC1 | -2
COc1ccccc1C(=O)C1CCCN(C(=O)c2cc(CC(C)C)nc(C)n2)C1 (centres undefined) | 19* | TTR inh HuH7=-15;TTR act confirm=0
C[C@@H]1CCCCO[C@H](CN(C)S(=O)(=O)c2cccs2)[C@H](C)CN([C@@H](C)CO)C(=O)c2cc(NC(=O)NC3CCCCC3)ccc2O1 | 0
CCSc1nnc(NC(=O)CSc2nnc(C)c(=O)n2N)s1 | 0
COc1ccc(S(=O)(=O)N2CCCOC2CNC(=O)C(=O)NCc2ccco2)cc1 (centres undefined) | 0
CCSc1nc(C)c(C(C)=O)cc1C#N | 0
CCOC(=O)C1C(=O)CC(C)(O)C(C(=O)OCC)C1c1ccc(Br)cc1 (centres undefined) | -1
O=C(c1ccc(-c2ccccc2Cl)s1)N1CCOCC1 | 2
CSC1=NCCN1C(=O)C(C)Oc1ccccc1 (centres undefined) | -1
CCCC1CCC(C(=O)n2nc(N)c3cc4ccc(OC)cc4nc32)CC1 (centres undefined) | -1
O=C(N/N=C/c1ccc([N+](=O)[O-])o1)C(=O)Nc1ccc(C(=O)O)cc1 | 3
COc1cccc(CC2(CO)CCCN(Cc3cn[nH]c3-c3ccccc3)C2)c1 (centres undefined) | 10* | TTR inh HuH7=-18;TTR act confirm=2
C[C@@H]1CN([C@@H](C)CO)C(=O)c2cc(N(C)C)ccc2O[C@@H](C)CCCCO[C@@H]1CN(C)S(=O)(=O)c1cccs1 | 14* | TTR inh HuH7=-6;TTR act confirm=0
COc1ccc2cc3c(N)nn(C(=O)c4ccccc4[N+](=O)[O-])c3nc2c1 | 26* | TTR inh HuH7=26*;TTR act confirm=-1
Cc1ncoc1C(=O)Nc1nccs1 | 10.0* | TTR inh HuH7=-9;TTR act confirm=1
CCOC(=O)c1c(-c2ccccc2)oc2ccc(O)c(CN3CCOCC3)c12 | -4
CCCCCN(C(=O)CCC(=O)OCC(=O)N(CC)C1CCCCC1)c1c(N)n(CCCC)c(=O)[nH]c1=O | 0
C=CCOc1cccc(CNc2cccc(C(=O)O)c2)c1 | 3
O=C(Nc1ccccc1N1CCOCC1)c1ccc(N2CCCC2=O)cc1 | 1
O=C(N[C@@H](Cc1ccc(Br)cc1)C(=O)O)OCC1c2ccccc2-c2ccccc21 | 0
